A selection: hits, their analogues and other compounds. The true share with any hit is near 2.4%.
NOD2-RIPK2 inh: NOD2-RIPK2 binding disruptors in cells, primary screen, fluorescence, CHO cells, BLA complementation; CCF4 ratio; inhibition, % at 4.98 µM; 360,000 tested, 0.38% active; in the data active means inhibition above about 21%
m5-HT2A agonist: mouse Htr2a agonists via beta-arrestin recruitment, primary screen, cell-based, luminescence. 5-hydroxytryptamine receptor 2A (Mus musculus), P35363. CHO-K1 mHTR2A beta-arrestin complementation; percent of 30 µM serotonin response. activation, % at 7.6 µM. 360,000 tested, 0.66% active;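 active means activation above a run cutoff, the mean activation of all tested compounds plus 3 SD, cut at about 14% in these data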
TLR9-MyD88 block: inhibitors of TLR9-MyD88 association in cells, primary screen, cell-based, CHO, BLA complementation, fluorescence | inhibition, % at 4.98 µM | 340,000 tested, 0.21% active | Toll-like receptor 9 (Homo sapiens) + Myeloid differentiation primary response protein … | CCF4 FRET ratio;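 active means inhibition above the mean over all tested compounds plus 3 SD, cut at about 21% in these data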
TLR4 MyD88 comp: inhibitors of TLR4-MyD88 association in cells, primary screen, cell-based, HeLa CL3-4, BLA complementation, FRET ratio | Toll-like receptor 4 (Homo sapiens) + Myeloid differentiation primary response protein … | HeLa CL3-4 TLR4/MyD88 BLA complementation | inhibition, % at 8.4 µM | 200,000 tested, 0.18% active | AID 861, 2007; in the data active means inhibition above about 25%
Target sequence (O00206 whole entry, looked up): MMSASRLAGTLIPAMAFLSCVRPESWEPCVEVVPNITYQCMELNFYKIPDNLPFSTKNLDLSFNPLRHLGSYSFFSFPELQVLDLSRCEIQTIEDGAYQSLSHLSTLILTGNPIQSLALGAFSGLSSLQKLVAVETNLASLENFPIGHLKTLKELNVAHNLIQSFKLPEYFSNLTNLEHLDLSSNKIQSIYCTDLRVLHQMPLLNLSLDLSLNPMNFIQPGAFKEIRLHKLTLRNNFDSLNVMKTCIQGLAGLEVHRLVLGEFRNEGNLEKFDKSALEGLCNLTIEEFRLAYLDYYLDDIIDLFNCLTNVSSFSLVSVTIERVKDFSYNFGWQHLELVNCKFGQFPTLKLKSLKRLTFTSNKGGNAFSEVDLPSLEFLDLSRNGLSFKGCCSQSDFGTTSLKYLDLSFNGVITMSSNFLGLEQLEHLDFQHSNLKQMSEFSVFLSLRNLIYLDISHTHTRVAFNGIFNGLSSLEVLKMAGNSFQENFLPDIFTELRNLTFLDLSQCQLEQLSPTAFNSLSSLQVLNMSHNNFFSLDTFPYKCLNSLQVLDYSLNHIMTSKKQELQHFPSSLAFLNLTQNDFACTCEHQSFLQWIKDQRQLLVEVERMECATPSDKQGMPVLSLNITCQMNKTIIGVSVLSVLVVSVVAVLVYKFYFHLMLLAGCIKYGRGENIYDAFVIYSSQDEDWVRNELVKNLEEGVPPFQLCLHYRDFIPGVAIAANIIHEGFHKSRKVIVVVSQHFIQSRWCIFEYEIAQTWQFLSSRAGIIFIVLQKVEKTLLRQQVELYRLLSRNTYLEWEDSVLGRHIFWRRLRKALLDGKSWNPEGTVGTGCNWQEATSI
Target sequence (Q99836 whole entry, looked up): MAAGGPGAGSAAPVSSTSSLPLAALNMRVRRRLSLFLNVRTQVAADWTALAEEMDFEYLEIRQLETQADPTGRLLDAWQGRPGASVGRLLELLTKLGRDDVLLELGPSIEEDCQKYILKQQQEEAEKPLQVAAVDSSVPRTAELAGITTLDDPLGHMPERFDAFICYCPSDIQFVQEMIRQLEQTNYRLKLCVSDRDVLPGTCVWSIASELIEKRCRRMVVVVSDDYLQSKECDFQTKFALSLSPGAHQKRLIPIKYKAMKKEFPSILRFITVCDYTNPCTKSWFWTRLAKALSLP
ABHD5 PLIN5 PPI: ABHD5-PLIN5 interaction inhibitors, primary screen, cell lysate, split luciferase complementation, luminescence; Perilipin-5 (Homo sapiens) + 1-acylglycerol-3-phosphate O-acyltransferase ABHD5 (Homo …; Split G. princeps luciferase complementation, 4 h; inhibition, % at 4 µM; 360,000 tested, 0.78% active; AID 602281, 2012;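 active means inhibition above the mean inhibition across every tested compound plus 3 SD, cut at about 22% in these data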
CRFBP-R2 block: antagonists of CRF-BP/CRF-R2 complex, primary screen, cell-based, HEK293, calcium dye fluorescence, uHTS; AID 588475, 2011; inhibition, % at 11.8 µM; 350,000 tested, 0.59% active; CRF-induced calcium fluorescence;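 active means inhibition of the ligand-induced calcium signal above about 50% at the single tested concentration, limit read from the data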
TLR9-MyD88 conf: TLR9-MyD88 association inhibitors, retest, confirmation, cell-based, CHO, BLA complementation, fluorescence, triplicate. inhibition, % at 4.98 µM. shares compounds with TLR9-MyD88 block. 680 tested, 51% active. AID 540250, 2011. CCF4 FRET ratio;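 active means mean inhibition across three repeats above about 21% taken from the earlier screen, limit read from the data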;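 further: blue over green emission ratio reports constitutive TLR9 MyD88 association via BLA complementation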
BLA counter-1: beta-lactamase reporter inhibitors in CHO cells, artefact control for TLR9-MyD88 binding inhibitor project, cell-based, fluorescence. shares compounds with TLR9-MyD88 block. 680 tested, 7% active. CHO-BLA cells, CCF4 FRET ratio, BLA reporter. inhibition, % at 4.98 µM;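 active means mean inhibition above a 50% cutoff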;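 further: counterscreen of TLR9-MyD88 hits on CMV-driven BLA in CHO-K1 cells; higher means less blue over green ratio so more BLA blockade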
TLR9 CHO tox: CHO cell viability loss – luminescence, single concentration, cytotoxicity control for TLR9-MyD88 binding inhibitor project. shares compounds with TLR9-MyD88 block. TLR9-MyD88 CHO cells cytotoxicity. inhibition, % at 4.98 µM. 680 tested, 39% active; in the data active means inhibition above about 11%
ABHD5-PLIN5 conf: ABHD5-PLIN5 interaction inhibitors, confirmation, biochemical, luminescence. shares compounds with ABHD5 PLIN5 PPI. inhibition, % at 4 µM. 2,200 tested, 67% active; in the data active means inhibition above about 23%
HNF4 split-luc: HNF4 dimerization inhibitors, counter-screen for ABHD5-PLIN5 interaction inhibitor project, biochemical, split-luciferase complementation, luminescence; 2,200 tested, 77% active; shares compounds with ABHD5 PLIN5 PPI; inhibition, % at 4 µM;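 active means mean inhibition across replicate wells exceeding the computed hit threshold, cut at about 13% in these data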;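 further: light from luciferase halves that rejoin when HNF4 fusion proteins dimerize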
NOD2-RIPK2 conf: NOD2-RIPK2 binding disruptors, retest, confirmation, fluorescence, CHO cells, BLA complementation, triplicate; inhibition, % at 4.98 µM; shares compounds with NOD2-RIPK2 inh; CCF4 FRET; 1,200 tested, 70% active; AID 624370, 2012;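 active means mean inhibition across replicates above a set limit taken from the earlier primary screen, cut at about 21% in these data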
BLA counter-2: counter-screen for NOD2-RIPK2 interaction inhibitors: BLA reporter | 1,200 tested, 57% active | inhibition, % at 4.98 µM | CHO BLA reporter, CCF4 FRET ratio, counterscreen | shares compounds with NOD2-RIPK2 inh | AID 624371;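 active means mean inhibition above the low-control mean inhibition plus three low-control SD, cut at about 11% in these data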
Each line names hits and unclear results; the compound was inactive in the other large screens (follow-up assays come after a bar, where shown).

CN(c1ccccc1)S(=O)(=O)c1ccc(NC(=O)c2nc(S(C)(=O)=O)ncc2Cl)cc1	NOD2-RIPK2 inh 100, TLR9-MyD88 block 58, ABHD5 PLIN5 PPI 78 (no result: TLR4 MyD88 comp) | TLR9-MyD88 conf 52 | BLA counter-1 inactive | TLR9 CHO tox 103 | ABHD5-PLIN5 conf 91 | HNF4 split-luc 106 | NOD2-RIPK2 conf 93 | BLA counter-2 51
O=[N+]([O-])c1c(Nc2ccccc2O)cc(Cl)c2nonc12	NOD2-RIPK2 inh 83, TLR9-MyD88 block 33, ABHD5 PLIN5 PPI 63 (no result: TLR4 MyD88 comp) | TLR9-MyD88 conf 56 | BLA counter-1 inactive | TLR9 CHO tox 100 | NOD2-RIPK2 conf 97 | BLA counter-2 inactive
CCOC(=O)C1=C(C)Nc2sc(C(=O)c3ccc(OC)cc3)c(N)c2C1c1ccc(C(=O)OC)cc1 (stereo not drawn)	NOD2-RIPK2 inh 39, TLR9-MyD88 block 44 | TLR9-MyD88 conf inactive | BLA counter-1 inactive | TLR9 CHO tox inactive | NOD2-RIPK2 conf inactive | BLA counter-2 20
Cc1ccccc1CC(=O)N1CCN(C(=O)c2ccco2)CC1	none (no result: TLR4 MyD88 comp)
NNC(=O)c1oc2nc(-c3ccc(Cl)cc3)cc(-c3ccccc3)c2c1N	NOD2-RIPK2 inh 26, TLR9-MyD88 block 24 (no result: TLR4 MyD88 comp) | TLR9-MyD88 conf 46 | BLA counter-1 inactive | TLR9 CHO tox inactive | NOD2-RIPK2 conf 62 | BLA counter-2 67
Cc1cc2nc(/C=C/c3nc4cc(C)c(C)cc4[nH]3)[nH]c2cc1C	NOD2-RIPK2 inh 25.0, TLR9-MyD88 block 40.3 (no result: TLR4 MyD88 comp) | TLR9-MyD88 conf 30.3 | BLA counter-1 inactive | TLR9 CHO tox inactive | NOD2-RIPK2 conf 32.0 | BLA counter-2 42.6
COc1ccc(-c2oc3c4c2C(=O)OCCOC4CCC3)cc1 (stereo not drawn)	none (no result: TLR9-MyD88 block, TLR4 MyD88 comp, CRFBP-R2 block)
O=C(CC1C(=O)NCCN1Cc1ccccc1C(F)(F)F)NCCN1CCOCC1 (stereo not drawn)	none (no result: TLR4 MyD88 comp)
NC(=O)C1CCN(C(=O)COc2ccc(S(=O)(=O)NC3CCCC3)cc2)CC1	none (no result: TLR4 MyD88 comp)
Cc1ccc(NC(=O)c2nc(S(=O)(=O)Cc3ccccc3C)ncc2Cl)cc1C	NOD2-RIPK2 inh 97, TLR9-MyD88 block 41, ABHD5 PLIN5 PPI 72 (no result: TLR4 MyD88 comp) | TLR9-MyD88 conf 35 | BLA counter-1 inactive | TLR9 CHO tox 83 | ABHD5-PLIN5 conf 98 | HNF4 split-luc 97 | NOD2-RIPK2 conf 86 | BLA counter-2 33
CC(=O)Nc1ccc(/C=C/C(=O)c2ccc3c(c2)OCCO3)cc1	none (no result: TLR4 MyD88 comp)
O=[N+]([O-])c1ccc(N2N=C(c3ccccc3)CC2c2ccccc2O)cc1 (stereo not drawn)	NOD2-RIPK2 inh 39, TLR9-MyD88 block 40 (no result: TLR4 MyD88 comp, CRFBP-R2 block) | TLR9-MyD88 conf 33 | BLA counter-1 inactive | TLR9 CHO tox inactive | NOD2-RIPK2 conf 51 | BLA counter-2 65
O=C(NCCN1CCC(n2c(=O)[nH]c3ccccc32)CC1)c1ccc(Cl)c(Cl)c1	none (no result: TLR9-MyD88 block, TLR4 MyD88 comp, CRFBP-R2 block)
Cc1cc(Br)cn2c(Cc3ccsc3)c(-c3ccc(F)cc3)nc12	none (no result: TLR9-MyD88 block, TLR4 MyD88 comp, CRFBP-R2 block)
O=C(NCCN1CCC(n2c(=O)[nH]c3ccccc32)CC1)c1ccc(Cl)cc1Cl	none (no result: TLR9-MyD88 block, TLR4 MyD88 comp, CRFBP-R2 block)
O=[N+]([O-])c1ccc(N2N=C(c3ccco3)CC2c2ccccc2)cc1 (stereo not drawn)	NOD2-RIPK2 inh 56, TLR9-MyD88 block 38, ABHD5 PLIN5 PPI 29 | TLR9-MyD88 conf 21 | BLA counter-1 inactive | TLR9 CHO tox inactive | ABHD5-PLIN5 conf inactive | HNF4 split-luc 24 | NOD2-RIPK2 conf 49 | BLA counter-2 53
CC(=O)Oc1ccc(-c2cc3c(OC(C)=O)cc(OC(C)=O)cc3oc2=O)cc1	NOD2-RIPK2 inh 41.5, TLR9-MyD88 block 37.0 (no result: TLR4 MyD88 comp) | TLR9-MyD88 conf 22.9 | BLA counter-1 inactive | TLR9 CHO tox inactive | NOD2-RIPK2 conf 52.9 | BLA counter-2 56.9
CC(C)c1nnc(NC(=O)c2nc(S(=O)(=O)Cc3ccccc3)ncc2Cl)s1	NOD2-RIPK2 inh 26, TLR9-MyD88 block 22, ABHD5 PLIN5 PPI 35 (no result: TLR4 MyD88 comp) | TLR9-MyD88 conf inactive | BLA counter-1 inactive | TLR9 CHO tox 29 | ABHD5-PLIN5 conf 85 | HNF4 split-luc 68 | NOD2-RIPK2 conf 37 | BLA counter-2 24
CC1CCN(S(=O)(=O)c2ccc(NC(=O)c3ccncc3)cc2)CC1	none (no result: TLR4 MyD88 comp)
CCS(=O)(=O)c1ncc(Cl)c(C(=O)Nc2ccc(S(=O)(=O)N3CCC(C)CC3)cc2)n1	NOD2-RIPK2 inh 96, TLR9-MyD88 block 58, ABHD5 PLIN5 PPI 73 (no result: TLR4 MyD88 comp) | TLR9-MyD88 conf 49 | BLA counter-1 inactive | TLR9 CHO tox 99 | ABHD5-PLIN5 conf 99 | HNF4 split-luc 103 | NOD2-RIPK2 conf 96 | BLA counter-2 48
COCCNC(=O)C1CCCN(C(=O)c2ccc(C(F)(F)F)nc2C)CC1 (stereo not drawn)	none (no result: TLR9-MyD88 block, TLR4 MyD88 comp, CRFBP-R2 block)
CCOC(=O)c1ccc(NC(=O)c2nc(S(=O)(=O)Cc3ccccc3)ncc2Cl)cc1	NOD2-RIPK2 inh 55, TLR9-MyD88 block 42, ABHD5 PLIN5 PPI 49 (no result: TLR4 MyD88 comp) | TLR9-MyD88 conf 30 | BLA counter-1 inactive | TLR9 CHO tox 99 | ABHD5-PLIN5 conf 92 | HNF4 split-luc 92 | NOD2-RIPK2 conf 87 | BLA counter-2 50

High-throughput results (PubChem BioAssay)
